Experimental data reported in the supplement of paper PMC10849652.
Of roughly 8,800 targets only a part is listed; those with a hit were picked by preference. About 0.5% of all pairs of compound and target were hits. A number with no mark means an inactive call.

Key:
Test in all cases: log2 fold change, soluble protein after heating vs DMSO (PISA); higher = thermal stabilisation; K562 lysate, 10 uM; active = over 0.2 and 3.5 SD of the protein, either way, in both replicates (recomputed)
erlotinib = compound: C#Cc1cccc(Nc2ncnc3cc(OCCOC)c(OCCOC)cc23)c1 [erlotinib]
Outline: (§1)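 Pellets of K562 cells were dounce-homogenised in PBS pH 7.4 with 1 mM MgCl2, and the crude extract was held at 1 mg/mL protein for a 30 min treatment with 10 μM compound. Aliquots were heated for 3 min over 48°C-58°C and pooled before NP-40 was added to 0.5% at 4°C. The supernatant from 21,000xg for 90 min was quantified by TMTpro 16plex LC-MS/MS with channel sums equalised. Values are reported from duplicates as log-two fold change in thermal stability relative to solvent controls.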

[1] = compound: C/C(=N\NC(=O)C1=CC(=CC=C1)S(=O)(=O)N2CCOCC2)/C3=C(C=CC(=C3)Cl)O
Outline: as §1

[2] = compound: C1=CC(=CC=C1C2=NC3=C(N2)C=C(C=C3)C(=O)N)OC4=CC=C(C=C4)Cl
Outline: as §1

[3] = compound: C1=CC2=C(C=CC(=C2)/C=C\3/C(=O)NC(=NCC4=CC=CS4)S3)N=C1
Outline: as §1

[4] = compound: C1=CC2=NC=CN=C2C=C1/C=C/3\C(=O)NC(=O)S3
Outline: as §1

[5] = compound: C1=CC=C(C=C1)C2=NC(=C(N2)C3=CC=NC=C3)C4=CC(=C(C=C4)Cl)O
Outline: as §1

[6] = compound: C1=CC=C2C(=C1)C3=NNC4=CC=CC(=C43)C2=O
Outline: as §1

[7] = compound: C1CCN(C1)C(=O)NC2=CC=CC(=C2)NC3=NC=C(C(=N3)NCCC4=CN=CN4)Br
Outline: as §1

[8] = compound: C1CN(CCC1(CC2=CC=C(C=C2)Cl)N)C3=NC=NC4=C3C=CN4
Outline: as §1

IRAK-1-4 Inhibitor I = compound: C1COCCN1CCN2C3=CC=CC=C3N=C2NC(=O)C4=CC(=CC=C4)[N+](=O)[O-] [IRAK-1-4 Inhibitor I]
Outline: as §1

ibrutinib = compound: C=CC(=O)N1CCC[C@@H](n2nc(-c3ccc(Oc4ccccc4)cc3)c3c(N)ncnc32)C1 [ibrutinib]
Outline: as §1

[9] = compound: CC(=O)c1cnc2ccc(-c3cc(Cl)c(O)c(Cl)c3)nc2c1N[C@H]1CC[C@H](CN(C)C)CC1
Outline: as §1

ralimetinib = compound: CC(C)(C)Cn1c(N)nc2ccc(-c3[nH]c(C(C)(C)C)nc3-c3ccc(F)cc3)nc21 [ralimetinib]
Outline: as §1

[10] = compound: CC(C)(O)CC(=O)NCCn1ccc2ncnc(Nc3ccc(Oc4cccc(C(F)(F)F)c4)c(Cl)c3)c21
Outline: as §1

[11] = compound: CC(C)C1=C2N=C(C=C(N2N=C1)NCC3=CC=CC=C3)NCCCCCCN
Outline: as §1

[12] = compound: CC1=C(C(CC(=O)N1)C2=CC=C(C=C2)C(F)(F)F)C(=O)NC3=C(C=C4C(=C3)C=NN4)F
Outline: as §1

[13] = compound: CC1=C(C2=C(C=C1)C(=O)C3=CC=CC=C3N2CCCN)C
Outline: as §1

[14] = compound: CC1=C(C=C(C=C1)NC(=O)C2=CC(=CC=C2)C(C)(C)C#N)NC3=CC4=C(C=C3)N=CN(C4=O)C
Outline: as §1

[15] = compound: CC1=C(C=C(C=C1)NC(=O)C2=CC(=CC=C2)N(C)C)NC(=O)C3=CC=C(C=C3)O
Outline: as §1

[16] = compound: CC1=CC=C(C=C1)SC2=C3C=C(SC3=CN=C2)C(=O)N
Outline: as §1

UniProt P55735, sequence (P55735 whole entry, looked up): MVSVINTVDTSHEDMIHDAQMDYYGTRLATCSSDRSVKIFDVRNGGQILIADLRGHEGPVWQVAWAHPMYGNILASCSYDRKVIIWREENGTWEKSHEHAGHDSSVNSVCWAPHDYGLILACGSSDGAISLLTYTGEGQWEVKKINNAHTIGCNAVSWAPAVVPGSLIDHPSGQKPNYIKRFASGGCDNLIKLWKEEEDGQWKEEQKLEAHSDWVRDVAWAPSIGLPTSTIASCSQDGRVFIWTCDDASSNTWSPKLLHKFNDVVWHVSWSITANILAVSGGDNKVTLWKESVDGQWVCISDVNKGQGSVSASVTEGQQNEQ
UniProt P40938, sequence (P40938 whole entry, looked up): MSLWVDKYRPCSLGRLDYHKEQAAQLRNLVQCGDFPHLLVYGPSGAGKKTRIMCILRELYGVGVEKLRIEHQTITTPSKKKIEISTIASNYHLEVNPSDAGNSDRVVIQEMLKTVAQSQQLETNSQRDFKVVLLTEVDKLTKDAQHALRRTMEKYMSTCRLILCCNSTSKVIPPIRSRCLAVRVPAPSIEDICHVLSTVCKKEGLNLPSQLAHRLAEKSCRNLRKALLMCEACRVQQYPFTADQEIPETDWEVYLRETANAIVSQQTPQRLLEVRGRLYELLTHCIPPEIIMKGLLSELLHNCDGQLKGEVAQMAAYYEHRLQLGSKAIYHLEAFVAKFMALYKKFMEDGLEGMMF
UniProt Q9BRS2, sequence (Q9BRS2 whole entry, looked up): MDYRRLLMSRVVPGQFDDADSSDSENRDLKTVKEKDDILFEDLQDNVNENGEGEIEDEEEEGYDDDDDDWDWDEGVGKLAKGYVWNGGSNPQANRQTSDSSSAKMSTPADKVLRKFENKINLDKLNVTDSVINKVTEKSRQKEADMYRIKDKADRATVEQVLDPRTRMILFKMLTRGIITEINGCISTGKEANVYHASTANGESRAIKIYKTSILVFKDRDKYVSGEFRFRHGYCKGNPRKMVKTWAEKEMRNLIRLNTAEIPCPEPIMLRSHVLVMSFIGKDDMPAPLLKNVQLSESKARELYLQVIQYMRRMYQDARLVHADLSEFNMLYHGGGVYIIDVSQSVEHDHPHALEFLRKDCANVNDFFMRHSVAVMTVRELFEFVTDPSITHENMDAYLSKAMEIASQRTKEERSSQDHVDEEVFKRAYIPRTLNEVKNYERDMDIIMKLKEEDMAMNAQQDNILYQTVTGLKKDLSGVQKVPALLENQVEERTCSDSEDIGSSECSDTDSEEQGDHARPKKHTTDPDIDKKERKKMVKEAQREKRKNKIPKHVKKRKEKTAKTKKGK
UniProt Q15418, sequence (Q15418 whole entry, looked up): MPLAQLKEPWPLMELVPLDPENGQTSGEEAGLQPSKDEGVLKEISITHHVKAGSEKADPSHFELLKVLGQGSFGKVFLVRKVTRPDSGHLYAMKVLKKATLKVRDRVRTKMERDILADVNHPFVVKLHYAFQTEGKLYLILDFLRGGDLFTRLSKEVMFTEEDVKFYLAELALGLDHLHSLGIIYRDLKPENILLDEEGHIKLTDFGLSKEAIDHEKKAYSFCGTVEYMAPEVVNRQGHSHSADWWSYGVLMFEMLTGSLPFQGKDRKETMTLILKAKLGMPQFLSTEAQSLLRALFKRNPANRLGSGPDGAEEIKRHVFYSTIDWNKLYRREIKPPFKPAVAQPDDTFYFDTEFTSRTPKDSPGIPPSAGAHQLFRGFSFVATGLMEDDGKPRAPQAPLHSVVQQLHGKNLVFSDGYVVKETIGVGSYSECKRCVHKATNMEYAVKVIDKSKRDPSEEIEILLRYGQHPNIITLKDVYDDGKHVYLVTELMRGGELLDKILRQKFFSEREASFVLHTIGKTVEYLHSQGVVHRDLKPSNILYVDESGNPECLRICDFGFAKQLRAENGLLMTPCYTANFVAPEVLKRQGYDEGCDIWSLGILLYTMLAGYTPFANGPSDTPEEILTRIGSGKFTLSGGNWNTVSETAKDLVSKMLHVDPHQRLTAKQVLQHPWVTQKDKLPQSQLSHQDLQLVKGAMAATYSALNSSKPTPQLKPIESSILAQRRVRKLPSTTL
UniProt Q8WWV3, sequence (Q8WWV3 whole entry, looked up): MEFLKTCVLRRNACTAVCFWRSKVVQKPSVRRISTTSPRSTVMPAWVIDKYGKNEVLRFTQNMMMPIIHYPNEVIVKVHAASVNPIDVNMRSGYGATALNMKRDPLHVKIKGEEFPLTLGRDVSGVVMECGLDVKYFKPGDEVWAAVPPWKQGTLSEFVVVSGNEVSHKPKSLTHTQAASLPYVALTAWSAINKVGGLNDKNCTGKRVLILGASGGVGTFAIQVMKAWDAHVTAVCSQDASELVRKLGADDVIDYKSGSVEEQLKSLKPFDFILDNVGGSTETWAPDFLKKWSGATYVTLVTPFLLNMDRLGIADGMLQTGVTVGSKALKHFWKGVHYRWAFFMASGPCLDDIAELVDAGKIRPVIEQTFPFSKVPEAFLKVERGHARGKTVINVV
UniProt Q9Y6B6, sequence (Q9Y6B6 whole entry, looked up): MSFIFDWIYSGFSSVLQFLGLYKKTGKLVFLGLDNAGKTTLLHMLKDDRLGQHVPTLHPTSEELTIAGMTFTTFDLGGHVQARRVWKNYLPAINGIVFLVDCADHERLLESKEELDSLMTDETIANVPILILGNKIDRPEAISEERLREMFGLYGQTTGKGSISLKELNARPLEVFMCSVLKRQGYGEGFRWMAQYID
UniProt Q8N122, sequence (Q8N122 whole entry, looked up): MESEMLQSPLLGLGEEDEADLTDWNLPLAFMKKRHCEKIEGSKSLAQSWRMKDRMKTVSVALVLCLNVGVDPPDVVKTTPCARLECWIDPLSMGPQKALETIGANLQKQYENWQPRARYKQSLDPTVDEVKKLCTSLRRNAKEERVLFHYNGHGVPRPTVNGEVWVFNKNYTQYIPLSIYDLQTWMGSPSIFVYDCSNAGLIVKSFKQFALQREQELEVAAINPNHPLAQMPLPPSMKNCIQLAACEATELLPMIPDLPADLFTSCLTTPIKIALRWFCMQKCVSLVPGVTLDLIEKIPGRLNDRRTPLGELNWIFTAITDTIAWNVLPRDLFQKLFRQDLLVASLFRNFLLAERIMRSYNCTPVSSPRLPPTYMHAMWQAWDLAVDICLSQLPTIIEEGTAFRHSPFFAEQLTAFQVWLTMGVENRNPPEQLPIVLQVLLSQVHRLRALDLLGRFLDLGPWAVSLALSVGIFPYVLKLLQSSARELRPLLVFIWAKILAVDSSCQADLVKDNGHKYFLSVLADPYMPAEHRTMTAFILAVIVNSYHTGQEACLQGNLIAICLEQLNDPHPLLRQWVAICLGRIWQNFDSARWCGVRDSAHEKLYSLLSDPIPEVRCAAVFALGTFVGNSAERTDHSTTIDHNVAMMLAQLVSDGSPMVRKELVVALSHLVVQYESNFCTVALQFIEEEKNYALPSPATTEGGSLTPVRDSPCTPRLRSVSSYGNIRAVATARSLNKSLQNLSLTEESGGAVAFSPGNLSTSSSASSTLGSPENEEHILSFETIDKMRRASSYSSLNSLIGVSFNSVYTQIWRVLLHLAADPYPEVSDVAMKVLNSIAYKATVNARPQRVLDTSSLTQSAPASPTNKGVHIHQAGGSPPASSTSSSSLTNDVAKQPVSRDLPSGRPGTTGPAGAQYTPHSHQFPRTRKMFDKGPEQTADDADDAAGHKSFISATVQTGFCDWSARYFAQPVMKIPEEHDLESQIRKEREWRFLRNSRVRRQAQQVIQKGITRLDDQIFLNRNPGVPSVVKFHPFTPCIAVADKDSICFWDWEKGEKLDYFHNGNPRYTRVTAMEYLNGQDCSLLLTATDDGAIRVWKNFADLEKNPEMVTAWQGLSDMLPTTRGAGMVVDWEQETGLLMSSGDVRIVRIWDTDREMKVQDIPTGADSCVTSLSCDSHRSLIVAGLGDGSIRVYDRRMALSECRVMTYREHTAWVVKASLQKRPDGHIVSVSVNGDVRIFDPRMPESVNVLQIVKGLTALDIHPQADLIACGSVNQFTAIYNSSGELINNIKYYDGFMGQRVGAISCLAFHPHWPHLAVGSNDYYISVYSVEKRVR
UniProt Q9H1K0, sequence (Q9H1K0 whole entry, looked up): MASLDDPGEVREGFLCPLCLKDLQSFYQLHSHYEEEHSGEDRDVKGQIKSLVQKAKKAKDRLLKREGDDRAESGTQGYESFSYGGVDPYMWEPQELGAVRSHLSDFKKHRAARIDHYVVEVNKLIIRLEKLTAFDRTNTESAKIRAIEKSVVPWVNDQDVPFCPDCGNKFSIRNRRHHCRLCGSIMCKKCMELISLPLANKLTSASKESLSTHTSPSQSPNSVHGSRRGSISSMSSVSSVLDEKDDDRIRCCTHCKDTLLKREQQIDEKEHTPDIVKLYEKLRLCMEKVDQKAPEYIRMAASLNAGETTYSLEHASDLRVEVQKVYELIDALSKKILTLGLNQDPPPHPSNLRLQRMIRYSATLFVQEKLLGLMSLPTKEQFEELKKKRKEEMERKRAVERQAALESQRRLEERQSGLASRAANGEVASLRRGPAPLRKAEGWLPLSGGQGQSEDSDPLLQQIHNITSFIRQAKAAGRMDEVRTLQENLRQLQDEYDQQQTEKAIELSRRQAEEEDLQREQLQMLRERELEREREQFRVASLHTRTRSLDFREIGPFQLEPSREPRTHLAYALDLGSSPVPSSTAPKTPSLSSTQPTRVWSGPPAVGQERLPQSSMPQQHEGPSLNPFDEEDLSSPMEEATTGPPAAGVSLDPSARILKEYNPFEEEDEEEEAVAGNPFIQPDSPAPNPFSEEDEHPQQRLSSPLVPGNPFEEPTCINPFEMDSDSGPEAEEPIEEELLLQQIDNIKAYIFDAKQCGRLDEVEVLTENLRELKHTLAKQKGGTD
UniProt O43819, sequence (O43819 whole entry, looked up): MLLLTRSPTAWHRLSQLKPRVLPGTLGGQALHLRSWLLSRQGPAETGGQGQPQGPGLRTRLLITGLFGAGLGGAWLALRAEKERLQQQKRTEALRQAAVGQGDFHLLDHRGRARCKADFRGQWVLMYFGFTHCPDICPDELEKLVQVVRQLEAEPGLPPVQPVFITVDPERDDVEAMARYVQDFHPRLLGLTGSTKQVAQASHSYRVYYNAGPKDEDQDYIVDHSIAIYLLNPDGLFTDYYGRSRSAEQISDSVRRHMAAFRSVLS

Target	log2 fold change (erlotinib)	log2 fold change [1]	log2 fold change [2]	log2 fold change [3]	log2 fold change [4]	log2 fold change [5]	log2 fold change [6]	log2 fold change [7]	log2 fold change [8]	log2 fold change (IRAK-1-4 Inhibitor I)	log2 fold change (ibrutinib)	log2 fold change [9]	log2 fold change (ralimetinib)	log2 fold change [10]	log2 fold change [11]	log2 fold change [12]	log2 fold change [13]	log2 fold change [14]	log2 fold change [15]	log2 fold change [16]
RBM42 (UniProt Q9BTD8)	-0.034	-0.161	0.073	-0.062	-0.018	-0.009	-0.05	-0.017	-0.014	0.049	0.071	0.02	-0.011	-0.007	0.081	0.025	0.04	-0.028	-0.005	0.069
RPTOR (UniProt Q8N122)	0.032	0.002	0.062	0.013	0.017	-0.002	-0.002	-0.036	-0.015	0.003	-0.042	0.008	-0.001	-0.045	-0.012	0.005	-0.039	0.005	0.038	0.01
RAPGEF2, A0A2R8YGD3	-0.009	0.16	0.038	0.042	-0.083	-0.047	0.053	0.007	-0.085	0.007	-0.059	0.007	0.008	-0.037	0.008	0.054	-0.07	0.025	-0.025	0.023
RBSN (UniProt Q9H1K0)	-0.067	-0.215	0.004	-0.014	-0.004	0.005	0.043	0.015	0.063	0.025	0.018	0.043	-0.014	-0.007	0.043	0.025	-0.032	0.044	0.003	0.035
RTN4IP1 (UniProt Q8WWV3)	-0.028	0.031	-0.028	0.065	-0.017	-0.003	0.022	0.033	-0.016	0.011	0.073	0.02	0.012	0.028	-0.042	-0.398 (active)	-0.011	-0.008	-0.015	-0.033
SCCPDH (UniProt Q8NBX0)	-0.213	-0.055	-0.027	0.083	-0.243	0.052	0.185	-0.03	0.026	0.016	0.155	-0.042	0.083	0.112	0.122	-0.017	-0.068	0.055	-0.098	0.187
REEP6 (UniProt Q96HR9)	-0.023	-0.026	0.008	0.077	-0.06	-0.029	-0.069	0.021	-0.022	-0.05	-0.026	-0.026	0.018	-0.029	-0.067	-0.006	-0.066	0.084	0.055	0.038
RFC3 (UniProt P40938)	0.05	0.01	-0.034	0.024	0.005	0.005	-0.027	-0.002	0.049	0.028	0.024	0.131	0.03	-0.012	-0.04	0.004	-0.034	0.002	0.042	-0.008
RPS6KA1 (UniProt Q15418)	0.001	-0.064	0.006	-0.029	0.04	0.13	0.509 (active)	-0.009	0.06	-0.036	0.047	0.555 (active)	0.32	-0.077	-0.011	-0.032	-0.035	-0.043	-0.052	-0.023
SAR1B (UniProt Q9Y6B6)	-0.143	0.011	0.042	-0.046	-0.065	-0.045	0.029	-0.126	0.025	0.041	0.02	-0.094	0.045	-0.032	0.093	0.154	-0.018	0.026	-0.065	0.077
SEC13 isoform 3 (UniProt P55735)	0.032	0.02	0.009	-0.019	0	-0.001	-0.033	-0.019	0.006	-0.028	-0.084	-0.025	0.024	-0.01	-0.015	-0.005	0.034	-0.032	0.031	-0.014
RFC2 (UniProt P35250)	-0.004	0.017	-0.059	-0.017	0.018	0.004	-0.013	-0.011	-0.031	-0.013	0.009	0.018	0.036	0.044	-0.002	-0.001	0.011	0.008	0.048	-0.001
SCO2 (UniProt O43819)	0.055	-0.09	0.057	0.023	-0.017	0.085	0.035	0.014	0.041	-0.015	-0.021	-0.065	-0.02	-0.142	0	-0.258	-0.009	0.017	0.01	-0.117
RDX (UniProt P35241)	-0.013	0.017	0.014	-0.023	-0.032	0.018	-0.009	0.012	-0.025	0.006	-0.051	0	-0.003	0.002	0.012	-0.016	-0.011	-0.021	-0.002	-0.004
RALA (UniProt P11233)	0.007	-0.146	-0.035	-0.04	0.031	-0.012	0.003	-0.016	0.002	0.04	0.009	-0.01	0.006	-0.05	0.034	-0.002	-0.001	0.057	-0.048	-0.023
RIOK1 (UniProt Q9BRS2)	-0.033	-0.029	0.034	0.209	0.393 (active)	0.128	0.4 (active)	-0.024	0.028	-0.02	0.006	0.251	0.002	-0.003	-0.005	0.004	-0.009	0.015	-0.009	0.249
